The results in this text go back to PubChem BioAssay (NCI).

Values joined by “and” are separate entries in the source; they are usually repeats but may differ in a detail not shown here. Identical values can stand only once. About 83,000 compounds went through this panel and 20% of them were active in at least one assay; those are over-represented in the sample as a whole.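 Compound tested at a single concentration for 48 hours in 96-well plates; a percent growth value below 10 was scored as active.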 Active and inactive are the calls of the source.

The assay concerns HL-60(TB) leukemia. Kind of assay: NCI-60 one-dose screen, 48 h (100 = growth as untreated, 0 = no growth, -100 = all killed). The following applies: 10 µM unless noted.
Regarding `COc1ccc(-c2nc(/C=N/Nc3cc(C)nc4ccc(Cl)cc34)c(C)o2)cc1`, the growth was -41% (active).

In the case of `O=c1[nH]cnc2c1ncn2C1OC(CO)C(O)C1O` (centres undefined), the growth was 97.1% (inactive) and 89.3% (inactive) and 101% (inactive).

As to `CC(C)c1cc(CNc2nc(Nc3cc(C4CC4)[nH]n3)cc(N3CCN(C)CC3)n2)on1`, the growth was -32.9% (active).

With `CC(C)(O)C1CCCN1C(=O)c1ccccc1I` (centres undefined), the growth is 89.3% (inactive).

Take `O=C(Cc1ccccc1)NC(c1ccc(Cl)cc1)c1c(O)ccc2ccccc12` (centres undefined): the growth was 7.2% (active).

For the compound `Fc1ccc(-c2nnc(-c3c(-c4ccc(F)cc4)nc4ncccn34)o2)cc1`, the growth is 87.8% (inactive).

Turning to `CN1C(=O)/C(=C/c2nc(-c3cccc(F)c3)n3ccccc23)c2ccccc21`, the growth was 92.6% (inactive).

For `Cc1nnc(NS(=O)(=O)c2ccc(N=Nc3ccc(N)nc3N)cc2)s1`, the growth is 98.4% (inactive) and 98.2% (inactive).

Turning to `Oc1ccc(Cl)cc1-c1cc(-c2ccccc2Cl)[nH]n1`, the growth is 46.6% (inactive).

Regarding `Nc1ccc(O)c(C(=O)O)c1`, the growth is 89.4% (inactive) and 104% (inactive) and 106% (inactive).

With `Cc1ccccc1CNc1ccc(N2CCOCC2)cc1`, the growth is 102% (inactive).

For the compound `CCOC(=O)C1=C(N)Oc2c(sc3c(F)cccc23)C1c1ccc(O)cc1` (centres undefined), the growth was 18.4% (inactive).

In the case of `NC(=O)c1ccc[n+](Cc2ccccc2)c1`, the growth was 152% (inactive).

As for `CCCCCC(=O)Oc1ccc(/C(=C(\C)c2ccc(OC)cc2)c2ccc(OCCN3CCCCC3)cc2)cc1`, the growth was 42.7% (inactive).
